# ChEMBL document CHEMBL3988442, “University of Dundee, Small-Polar-MMV Screening Library” (2021)
# For some assays here: Entries with a potency or affinity are not part of this list.
# Columns and labels:
# Parameters in all cases: scale not given: direction of the effect not stated beside the values
# [1] = molecular target: Protein translocase subunit SecA (Escherichia coli (strain K12)) (UniProt P10408); experiment: Assay to Identify E. coli SecA ATPase Inhibitors; assay type: functional; conditions: 30 µM
# [2] = molecular target: T1, Ubiquitin-activating enzyme e1, putative (Leishmania donovani (strain BPK282A1)) (UniProt E9BSI1); experiment: Leishmania donovani Ubiquitin Activating Enzyme (LdE1); assay type: functional; conditions: 30 µM
# T1 sequence (whole entry): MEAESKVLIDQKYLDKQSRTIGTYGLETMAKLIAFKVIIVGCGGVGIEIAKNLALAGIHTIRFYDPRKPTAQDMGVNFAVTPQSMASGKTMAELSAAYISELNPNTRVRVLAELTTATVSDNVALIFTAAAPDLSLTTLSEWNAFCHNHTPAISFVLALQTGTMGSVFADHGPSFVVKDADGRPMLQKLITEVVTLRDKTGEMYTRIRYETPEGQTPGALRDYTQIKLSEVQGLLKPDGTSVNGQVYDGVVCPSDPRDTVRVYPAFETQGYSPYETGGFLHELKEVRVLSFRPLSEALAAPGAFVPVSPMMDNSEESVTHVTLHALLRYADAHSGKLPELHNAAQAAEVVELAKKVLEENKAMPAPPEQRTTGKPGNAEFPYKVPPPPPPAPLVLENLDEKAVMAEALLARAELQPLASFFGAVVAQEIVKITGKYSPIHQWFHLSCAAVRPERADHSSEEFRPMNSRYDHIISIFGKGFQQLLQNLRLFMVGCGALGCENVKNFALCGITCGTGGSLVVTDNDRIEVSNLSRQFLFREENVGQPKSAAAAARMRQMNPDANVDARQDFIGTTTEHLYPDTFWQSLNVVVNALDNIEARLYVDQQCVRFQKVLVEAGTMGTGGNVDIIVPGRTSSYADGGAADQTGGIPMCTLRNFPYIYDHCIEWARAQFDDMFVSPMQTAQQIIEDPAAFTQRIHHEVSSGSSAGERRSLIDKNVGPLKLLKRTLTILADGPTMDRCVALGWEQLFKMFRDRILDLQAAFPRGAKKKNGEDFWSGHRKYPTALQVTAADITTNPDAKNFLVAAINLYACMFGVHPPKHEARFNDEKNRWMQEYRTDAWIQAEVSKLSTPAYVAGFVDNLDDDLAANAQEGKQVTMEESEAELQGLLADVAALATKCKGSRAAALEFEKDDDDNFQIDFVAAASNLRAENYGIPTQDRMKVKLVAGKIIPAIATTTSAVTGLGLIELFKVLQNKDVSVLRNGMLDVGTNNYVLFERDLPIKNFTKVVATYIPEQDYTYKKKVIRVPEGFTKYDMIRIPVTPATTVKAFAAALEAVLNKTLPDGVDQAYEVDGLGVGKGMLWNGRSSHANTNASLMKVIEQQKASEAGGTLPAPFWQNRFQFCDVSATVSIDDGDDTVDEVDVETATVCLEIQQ
# [3] = molecular target: AMP-activated protein kinase, AMPK (Homo sapiens) (UniProt P54646+O43741+P54619+Q9UGJ0+Q9Y478+Q13131+Q9UGI9); experiment: AMP-dependent Kinase enzyme assay. An in vitro enzyme assay that detects ADP turnover that is directly proportional to AMPK activity. This uses naive AMPK that is activated during the assay with MK-8722; assay type: functional; conditions: 30 µM
# [4] = molecular target: Sialic acid-binding Ig-like lectin 9 (Homo sapiens) (UniProt Q9Y336); experiment: Hs-Siglec9 ALPHAscreen SOP 20170721; conditions: 10 µM
# Trypanosoma cruzi = experiment: Trypanosoma cruzi phosphomannomutase and mannose-1-phosphate guanylyltransferase assay; assay type: functional; conditions: 10 µM
# [5] = molecular target: T2, Arginase-2, mitochondrial (Homo sapiens) (UniProt P78540); experiment: in vitro enzyme assay to detect the production of urea directly proportional to the activity of Arginase II; assay type: functional; conditions: 33.3 µM; also: in the data most compounds retested in dose-response had high values
# T2 sequence (whole entry): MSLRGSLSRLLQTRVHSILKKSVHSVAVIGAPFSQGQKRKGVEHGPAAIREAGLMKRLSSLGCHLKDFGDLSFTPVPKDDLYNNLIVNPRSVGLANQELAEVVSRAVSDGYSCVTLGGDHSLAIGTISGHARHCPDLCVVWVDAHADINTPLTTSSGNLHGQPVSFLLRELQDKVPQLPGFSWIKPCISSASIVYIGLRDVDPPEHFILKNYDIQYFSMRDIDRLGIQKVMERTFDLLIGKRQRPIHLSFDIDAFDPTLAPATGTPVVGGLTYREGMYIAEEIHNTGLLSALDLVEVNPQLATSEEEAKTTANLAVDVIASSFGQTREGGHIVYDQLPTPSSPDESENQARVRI
# [6] = molecular target: T3, Proteasome subunit beta (Trypanosoma cruzi) (UniProt O96673); experiment: Trypanosoma cruzi proteasome chymotrypsin-like activity (TcProtChymo) assay.; also: in the data most compounds retested in dose-response had high values; assay type: functional; conditions: 9.37 µM
# T3 sequence (whole entry): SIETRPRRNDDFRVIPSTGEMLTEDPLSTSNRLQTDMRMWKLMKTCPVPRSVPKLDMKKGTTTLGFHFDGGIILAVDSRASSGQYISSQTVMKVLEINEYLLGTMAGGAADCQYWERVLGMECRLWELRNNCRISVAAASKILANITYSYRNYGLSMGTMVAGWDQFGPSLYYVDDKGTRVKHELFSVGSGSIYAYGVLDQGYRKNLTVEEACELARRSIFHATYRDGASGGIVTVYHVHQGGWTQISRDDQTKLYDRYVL
# Homo sapiens = organism: Homo sapiens; experiment: To identify inhibition of the IFN signalling (Jak-Stat) pathway via expression of an eGFP reporter gene under the control of an IFN-stimulated response element (ISRE) containing MxA promoter.; assay type: functional; conditions: 30 µM
# [7] = molecular target: T4, Tyrosyl-tRNA synthetase, putative (Trypanosoma cruzi (strain CL Brener)) (UniProt Q4DSP6); experiment: Trypanosoma cruzi tyrosyl tRNA synthetase (TcYRS) _High Tyrosine SOP; assay type: functional; conditions: 30 µM; also: in the data most compounds retested in dose-response had high values
# T4 sequence (whole entry): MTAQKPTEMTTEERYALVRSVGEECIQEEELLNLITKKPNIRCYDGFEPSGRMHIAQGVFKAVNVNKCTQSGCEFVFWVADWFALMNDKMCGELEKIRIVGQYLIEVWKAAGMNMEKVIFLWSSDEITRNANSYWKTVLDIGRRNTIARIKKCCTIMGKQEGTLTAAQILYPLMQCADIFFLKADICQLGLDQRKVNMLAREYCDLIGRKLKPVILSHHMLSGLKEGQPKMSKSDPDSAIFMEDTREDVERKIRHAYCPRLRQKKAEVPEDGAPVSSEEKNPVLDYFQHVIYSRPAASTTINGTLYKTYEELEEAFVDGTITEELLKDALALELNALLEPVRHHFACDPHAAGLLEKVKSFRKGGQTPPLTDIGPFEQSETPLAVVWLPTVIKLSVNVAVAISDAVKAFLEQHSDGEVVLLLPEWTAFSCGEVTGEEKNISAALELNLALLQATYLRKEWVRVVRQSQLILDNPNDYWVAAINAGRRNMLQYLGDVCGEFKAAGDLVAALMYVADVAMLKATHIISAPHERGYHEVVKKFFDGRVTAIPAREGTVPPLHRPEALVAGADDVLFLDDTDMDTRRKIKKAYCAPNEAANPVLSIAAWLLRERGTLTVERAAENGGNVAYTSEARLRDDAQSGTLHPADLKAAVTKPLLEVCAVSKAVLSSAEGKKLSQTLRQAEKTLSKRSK
# [8] = molecular target: T4, Tyrosyl-tRNA synthetase, putative (Trypanosoma cruzi (strain CL Brener)); experiment: Trypanosoma cruzi tyrosyl tRNA synthetase (TcYRS) SOP; assay type: functional; conditions: 30 µM
# [9] = molecular target: Chromo domain-containing protein 1 (Saccharomyces cerevisiae (strain ATCC 204508 / S288c) (Baker's yeast)) (UniProt P32657); experiment: ScCHD-1 Enzyme Inhibition Assay; assay type: functional; conditions: 30 µM; also: in the data most compounds retested in dose-response had high values
# Chain of Chromo domain-containing protein 1 (Saccharomyces cerevisiae (strain ATCC 204508 / S288c) (Baker's yeast)) (P32657 whole entry, the tested form may be a part): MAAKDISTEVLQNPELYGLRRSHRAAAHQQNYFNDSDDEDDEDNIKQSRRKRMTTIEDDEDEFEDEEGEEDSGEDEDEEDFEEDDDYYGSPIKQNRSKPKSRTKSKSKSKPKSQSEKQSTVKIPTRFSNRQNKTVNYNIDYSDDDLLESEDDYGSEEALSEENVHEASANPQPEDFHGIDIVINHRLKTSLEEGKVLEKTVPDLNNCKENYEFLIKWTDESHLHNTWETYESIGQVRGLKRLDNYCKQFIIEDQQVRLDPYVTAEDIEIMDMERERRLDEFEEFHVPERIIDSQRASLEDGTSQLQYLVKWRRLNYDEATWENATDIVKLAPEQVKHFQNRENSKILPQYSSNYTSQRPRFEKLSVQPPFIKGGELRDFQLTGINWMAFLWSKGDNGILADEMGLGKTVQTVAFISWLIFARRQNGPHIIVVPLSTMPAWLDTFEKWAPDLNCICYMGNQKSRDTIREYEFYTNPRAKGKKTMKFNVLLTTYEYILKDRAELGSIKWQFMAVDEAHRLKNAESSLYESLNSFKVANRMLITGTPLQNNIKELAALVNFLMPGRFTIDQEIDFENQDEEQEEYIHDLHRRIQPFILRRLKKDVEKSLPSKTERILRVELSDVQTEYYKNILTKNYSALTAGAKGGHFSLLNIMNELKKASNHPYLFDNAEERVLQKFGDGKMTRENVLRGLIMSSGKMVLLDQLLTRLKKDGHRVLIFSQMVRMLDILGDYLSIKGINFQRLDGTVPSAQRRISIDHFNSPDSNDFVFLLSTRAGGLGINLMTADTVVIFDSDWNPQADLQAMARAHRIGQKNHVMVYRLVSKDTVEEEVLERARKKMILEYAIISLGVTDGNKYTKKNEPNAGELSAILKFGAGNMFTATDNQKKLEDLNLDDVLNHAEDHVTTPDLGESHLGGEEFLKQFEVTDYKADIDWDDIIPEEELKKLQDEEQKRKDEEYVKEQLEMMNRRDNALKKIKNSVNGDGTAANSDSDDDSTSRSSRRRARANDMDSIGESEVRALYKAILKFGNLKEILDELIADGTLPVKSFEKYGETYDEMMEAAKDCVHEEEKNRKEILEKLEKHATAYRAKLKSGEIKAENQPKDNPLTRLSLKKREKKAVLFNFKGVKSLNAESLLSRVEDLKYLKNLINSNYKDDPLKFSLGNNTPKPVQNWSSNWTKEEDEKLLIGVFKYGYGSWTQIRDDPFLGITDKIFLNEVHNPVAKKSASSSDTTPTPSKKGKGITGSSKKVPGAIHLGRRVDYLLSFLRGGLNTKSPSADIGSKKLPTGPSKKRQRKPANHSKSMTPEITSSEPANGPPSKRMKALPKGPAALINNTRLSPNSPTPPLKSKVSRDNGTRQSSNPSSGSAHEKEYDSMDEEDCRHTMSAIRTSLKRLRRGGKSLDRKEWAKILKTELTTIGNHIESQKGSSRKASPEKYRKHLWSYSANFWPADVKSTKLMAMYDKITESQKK
# Chain of Protein translocase subunit SecA (Escherichia coli (strain K12)) (P10408 whole entry): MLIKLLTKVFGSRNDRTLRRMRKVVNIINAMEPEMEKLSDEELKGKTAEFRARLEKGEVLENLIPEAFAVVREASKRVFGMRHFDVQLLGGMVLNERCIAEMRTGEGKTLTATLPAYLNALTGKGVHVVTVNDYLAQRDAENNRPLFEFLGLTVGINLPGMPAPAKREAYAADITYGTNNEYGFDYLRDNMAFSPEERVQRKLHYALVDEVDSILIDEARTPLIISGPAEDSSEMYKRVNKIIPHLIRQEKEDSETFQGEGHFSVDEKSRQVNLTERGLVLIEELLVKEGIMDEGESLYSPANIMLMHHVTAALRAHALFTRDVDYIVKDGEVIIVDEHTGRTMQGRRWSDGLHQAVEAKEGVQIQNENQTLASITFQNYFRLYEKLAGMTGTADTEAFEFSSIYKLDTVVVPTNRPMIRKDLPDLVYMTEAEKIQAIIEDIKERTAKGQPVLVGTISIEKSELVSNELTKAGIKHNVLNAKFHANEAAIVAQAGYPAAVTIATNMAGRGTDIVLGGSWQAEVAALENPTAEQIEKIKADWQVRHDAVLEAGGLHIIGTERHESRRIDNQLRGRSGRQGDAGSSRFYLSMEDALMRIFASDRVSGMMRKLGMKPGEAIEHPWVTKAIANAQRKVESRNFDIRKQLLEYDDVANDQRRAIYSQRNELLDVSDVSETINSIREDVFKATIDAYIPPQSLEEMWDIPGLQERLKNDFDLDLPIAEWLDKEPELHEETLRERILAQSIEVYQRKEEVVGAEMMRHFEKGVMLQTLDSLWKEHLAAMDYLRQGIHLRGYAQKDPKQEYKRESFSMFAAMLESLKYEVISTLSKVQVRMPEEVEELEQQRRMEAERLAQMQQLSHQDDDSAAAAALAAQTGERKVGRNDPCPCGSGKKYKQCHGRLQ
# Chain of Sialic acid-binding Ig-like lectin 9 (Homo sapiens) (Q9Y336 whole entry): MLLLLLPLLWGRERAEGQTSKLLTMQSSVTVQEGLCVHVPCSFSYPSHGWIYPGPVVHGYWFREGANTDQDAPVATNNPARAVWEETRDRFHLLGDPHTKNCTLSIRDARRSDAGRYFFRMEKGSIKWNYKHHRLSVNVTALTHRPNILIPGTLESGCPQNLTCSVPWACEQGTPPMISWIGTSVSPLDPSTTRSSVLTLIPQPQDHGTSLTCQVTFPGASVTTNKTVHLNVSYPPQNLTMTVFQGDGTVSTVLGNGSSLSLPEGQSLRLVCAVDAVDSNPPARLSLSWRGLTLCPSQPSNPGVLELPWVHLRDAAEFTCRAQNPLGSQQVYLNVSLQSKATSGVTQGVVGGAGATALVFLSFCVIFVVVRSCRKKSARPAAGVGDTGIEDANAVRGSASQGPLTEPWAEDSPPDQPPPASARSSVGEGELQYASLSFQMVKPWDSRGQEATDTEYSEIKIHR
SMILES,Percent Effect [1] [%],Percent Effect [2] [%],Percent Effect [3] [%],Percent Effect [4] [%],Percent Effect (Trypanosoma cruzi) [%],Percent Effect [5] [%],Percent Effect [6] [%],Percent Effect (Homo sapiens) [%],Percent Effect [7] [%],Percent Effect [8] [%],Percent Effect [9] [%]
CN(Cc1cn2c(n1)CN(CC1CC1)CC2)Cc1ccco1,-3.08,8,16.6,0.972,-3.35,0.233,1.5,8.85,7.45,8.97,-4.14
COCCN1C(=O)CC(N2CCN(c3ccc(OC)cc3)CC2)C1=O (configuration not stated),1.03,6.94,1.7,4.19,4.37,13.7,16.8,-7.93,8.42,15.4,-3.31
Cn1cc(NS(=O)(=O)c2ccc(OC(F)(F)F)cc2)ccc1=O,-4.62,7.59,-136,-4.96,-9.73,-1.9,0.246,62.5,0.493,8.86,-4.48
CN(Cc1ccc(F)cc1)C(=O)NCc1nnc2n1CCCCC2,-8.45,12.7,-3.69,5.52,10.5,-6.08,7.62,15.3,6.4,13.9,-15
c1ccc(C[C@H]2[C@H](N3CCOCC3)CCN2Cc2cccnc2)cc1,-1.09,2.67,3.8,7.7,-5.21,-56.1,4.1,-7.93,1.04,12.5,-4.71
O=C(NCc1ccc(-n2cncn2)nc1)c1ccc2c(c1)CCO2,-5.02,8.11,-9.05,1.05,1.79,-2.4,-3.96,14.7,7.39,13.6,-6.1
O=c1[nH]c(CN(Cc2ccco2)C2CCCC2)nc2ccccc12,-2.15,18.2,7.19,1.72,3.75,0.712,10.5,26.1,8.74,24.4,-9.34
CC(C)OCCCNC(=O)c1ccc(-c2ccco2)[nH]c1=O,-4.6,10.8,60.2,-6.26,-7.83,-1.6,10.1,12.9,6.4,11.1,-5.48
COc1cccc(CCNS(=O)(=O)c2ccc(NC(C)=O)cc2)c1,-3.33,5.26,4.42,-2.24,-4.58,-8.28,17,21.2,1.06,10.4,-4.22
CCS(=O)(=O)c1ccccc1N1CCC(NC(=O)c2ccc[nH]2)CC1,-4.07,8.11,1.8,7.6,6.78,-7.95,2.15,13,8.91,18.3,-1.36
CCc1nnc2n1CCN(C(=O)COCCc1ccccc1)C2,-5.81,15.8,-4.37,7.1,-2.71,1.8,1.78,-1.11,3.45,13.6,-2.89
CN1CCOC(CN(C(=O)Cc2ccccc2F)c2nccs2)C1 (configuration not stated),-1.47,0,-3.71,11.3,8.82,-2.03,-0.539,1.86,1.98,6.1,5.97
O=C(c1ccc(O)c(Cl)c1)N1CCC(c2n[nH]c(C3CC3)n2)CC1,-6.1,3.8,-0.285,-6.96,-5.44,-1.5,9.61,8.98,1.04,0,-0.322
COc1ccc(C2(NC(=O)CCn3cncn3)CCCCC2)cc1,-4.12,9.46,4.65,7.71,0.79,1.62,11.2,-2,3.23,11.7,-14.1
CC1CN(CC(=O)NC(=O)NCc2ccccc2)CCO1 (configuration not stated),-0.548,15.8,0.54,-9.53,3.21,-1.18,19.5,11.4,2.13,7.79,-8.02
O=C(NCc1cccc2cccnc12)N1CCC(n2cncn2)CC1,-2.83,6.33,9.77,5.48,-5.03,2.37,-0.515,12.1,9.38,7.59,-4.9
COc1ccccc1CC(=O)N1CCC(NCc2cc[nH]c2)CC1,-0.99,18.9,-7.09,-3.31,4.92,5.36,16.3,5.88,11.9,23.2,-7.56
CCn1cc(NC(=O)C2CCN(CC(=O)N3CCOCC3)CC2)cn1,-3.94,10.5,-3.09,3.27,-4.01,1.8,3.98,3.5,2.46,11.1,4.1
O=C(c1cnc(-c2cccs2)s1)N1CCCC(n2cccn2)C1 (configuration not stated),-4.52,13.5,1.78,1.67,-1.6,-2,3.24,13.5,5.42,11.1,-8.6
CCN(CC)Cc1ccc(C(=O)N2CCCCC2Cn2cccn2)o1 (configuration not stated),-1.67,-5.41,0.822,4.06,-0.0929,-1.29,3.23,2.84,0,1.22,0.882
Cn1cc(CN2CCN(Cc3nccn3C)CC2)cn1,1.49,10.8,7.76,-5.51,-8.31,-1.24,7.12,43.3,0,1.24,-4.77
Cc1ncc(CNC2CCCN(Cc3noc(C4CC4)n3)C2)s1 (configuration not stated),-0.948,10.5,2.18,8.33,3.01,2.3,10.2,8.96,7.35,19.5,-8.72
